Among the data in publication PMC4081100, “A DNA-binding-site landscape and regulatory network analysis for NAC transcription factors in Arabidopsis thaliana” are binding signal values, retold here.

Holding throughout (experiment): universal protein binding microarray (PBM); transcription factors of Arabidopsis thaliana; high values mean tight binding
Common to all, as to details: protein: recombinant; tags: GST; chain copies: 2; dsDNA, one strand shown

The target in test [1] is T1, GST-ANAC092(1-176) (Arabidopsis thaliana, UniProt Q9FKA0 1-176).
T1 sequence: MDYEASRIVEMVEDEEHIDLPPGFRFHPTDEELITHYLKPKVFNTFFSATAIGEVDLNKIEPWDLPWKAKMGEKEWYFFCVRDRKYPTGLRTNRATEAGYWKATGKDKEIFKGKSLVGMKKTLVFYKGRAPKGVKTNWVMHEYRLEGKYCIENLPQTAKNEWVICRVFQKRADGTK
In outline: (§1)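 Binding is expressed as the normalised enrichment score (E-score). Proteins carrying a GST tag, whether NAC-domain, full-length or DNA-binding-domain forms, were induced in cells, and zinc acetate was added for zinc-finger proteins. After purification on glutathione–Sepharose 4B and quantification by A280 or anti-GST western blot, each was applied in duplicate at 200 to 500 nM final to custom all-10-mer Agilent 4 × 180K arrays made double-stranded by primer extension. Gapped and ungapped 8-mers were scored.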

Test [2] has as its target T2, GST-ANAC019 NAC domain (Arabidopsis thaliana, UniProt Q9C932 14-162).
T2 sequence: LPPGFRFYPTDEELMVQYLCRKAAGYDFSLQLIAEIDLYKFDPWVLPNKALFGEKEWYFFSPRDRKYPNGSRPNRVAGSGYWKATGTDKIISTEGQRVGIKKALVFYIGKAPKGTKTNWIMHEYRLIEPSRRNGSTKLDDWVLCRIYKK
In outline: as §1

The target of test [3] is T3, GST-ANAC055(1-171) (Arabidopsis thaliana, UniProt Q9LDY8 1-171).
T3 sequence: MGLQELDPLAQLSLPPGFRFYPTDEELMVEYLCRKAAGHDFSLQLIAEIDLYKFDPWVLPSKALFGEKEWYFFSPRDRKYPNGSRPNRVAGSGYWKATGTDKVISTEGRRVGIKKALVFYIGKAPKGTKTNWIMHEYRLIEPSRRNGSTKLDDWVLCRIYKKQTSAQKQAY
In outline:
as §1

Test [4] concerns the target T4, GST-ATAF1 NAC domain (Arabidopsis thaliana, UniProt Q39013 7-158).
T4 sequence: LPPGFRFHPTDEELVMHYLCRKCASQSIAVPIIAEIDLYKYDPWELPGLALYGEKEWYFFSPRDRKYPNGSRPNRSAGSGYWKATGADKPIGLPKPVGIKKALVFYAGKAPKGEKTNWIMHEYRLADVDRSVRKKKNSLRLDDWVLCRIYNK
In a few lines: as §1

The target in test [5] is T5, GST-ANAC092(1-285) full length (Arabidopsis thaliana, UniProt Q9FKA0 1-285).
T5 sequence: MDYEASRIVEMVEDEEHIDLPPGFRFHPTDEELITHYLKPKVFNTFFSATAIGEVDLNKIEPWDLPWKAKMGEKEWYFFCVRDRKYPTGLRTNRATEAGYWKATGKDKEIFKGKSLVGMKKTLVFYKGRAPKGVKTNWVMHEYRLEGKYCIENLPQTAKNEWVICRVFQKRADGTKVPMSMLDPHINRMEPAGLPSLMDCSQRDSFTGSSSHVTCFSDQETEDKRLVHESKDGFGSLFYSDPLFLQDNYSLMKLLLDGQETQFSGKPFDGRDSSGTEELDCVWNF
In a few lines:
as §1

For test [6], the target named is T6, GST-NAP(1-166) (Arabidopsis thaliana, UniProt O49255 1-166).
T6 sequence: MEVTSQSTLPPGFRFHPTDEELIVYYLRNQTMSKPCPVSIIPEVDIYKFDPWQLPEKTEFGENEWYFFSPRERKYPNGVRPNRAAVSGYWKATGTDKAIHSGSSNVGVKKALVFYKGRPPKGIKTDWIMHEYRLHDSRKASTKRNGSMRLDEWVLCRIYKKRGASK
In outline: as §1

Test [7] deals with T7, GST-NST2(1-184) (Arabidopsis thaliana, UniProt Q9M274 1-184).
T7 sequence: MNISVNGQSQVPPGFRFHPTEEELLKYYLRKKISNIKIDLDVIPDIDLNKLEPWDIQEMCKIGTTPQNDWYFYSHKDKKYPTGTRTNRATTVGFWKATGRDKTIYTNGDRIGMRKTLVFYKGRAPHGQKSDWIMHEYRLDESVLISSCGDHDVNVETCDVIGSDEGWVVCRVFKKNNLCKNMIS
In outline: as §1

Test [8] addresses T8, GST-SND1(1-203) (Arabidopsis thaliana, UniProt Q9LPI7 1-203).
T8 sequence: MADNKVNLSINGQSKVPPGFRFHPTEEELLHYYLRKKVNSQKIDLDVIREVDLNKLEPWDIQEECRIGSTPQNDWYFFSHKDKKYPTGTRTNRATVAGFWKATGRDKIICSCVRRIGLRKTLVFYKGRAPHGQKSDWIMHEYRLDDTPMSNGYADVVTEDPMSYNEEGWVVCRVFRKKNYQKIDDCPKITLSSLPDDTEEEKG
In a few lines:
as §1

In test [9] the target is T9, GST-VND3 NAC domain (Arabidopsis thaliana, UniProt Q9FH59 12-162).
T9 sequence: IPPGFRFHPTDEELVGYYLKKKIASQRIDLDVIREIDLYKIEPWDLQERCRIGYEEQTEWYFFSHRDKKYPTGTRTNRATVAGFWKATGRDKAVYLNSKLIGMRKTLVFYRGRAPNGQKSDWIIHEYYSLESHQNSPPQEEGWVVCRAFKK
In outline:
as §1

Test [10] deals with T10, GST-VND7 NAC domain (Arabidopsis thaliana, UniProt Q9C8W9 9-158).
T10 sequence: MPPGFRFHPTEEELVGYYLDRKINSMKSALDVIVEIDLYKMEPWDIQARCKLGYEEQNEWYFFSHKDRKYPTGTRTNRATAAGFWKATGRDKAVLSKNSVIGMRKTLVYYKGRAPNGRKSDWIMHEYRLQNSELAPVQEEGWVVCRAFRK
In outline: as §1

The target of test [11] is GST-NTL6(1-168) (Arabidopsis thaliana, UniProt Q9SCK6 1-168). In outline:
as §1

The target of test [12] is T11, GST-NTL8 NAC domain (Arabidopsis thaliana, UniProt Q9XIN7 14-156).
T11 sequence: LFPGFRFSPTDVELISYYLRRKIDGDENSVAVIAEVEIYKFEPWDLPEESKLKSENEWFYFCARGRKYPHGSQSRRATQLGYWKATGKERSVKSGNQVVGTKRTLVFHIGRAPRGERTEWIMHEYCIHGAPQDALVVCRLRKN
In a few lines: as §1

Sequence of GST-NTL6(1-168) (Q9SCK6 1-168): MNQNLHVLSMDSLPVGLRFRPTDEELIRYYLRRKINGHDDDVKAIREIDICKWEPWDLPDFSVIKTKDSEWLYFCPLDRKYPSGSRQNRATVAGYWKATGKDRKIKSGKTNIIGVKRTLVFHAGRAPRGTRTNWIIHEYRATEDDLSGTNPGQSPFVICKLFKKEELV

With CGCACGCA, the binding signal in test [1] came out at 0.401 E-score; in test [2] it was 0.291 E-score; in test [3], 0.241 E-score; in test [4] it was 0.0589 E-score; in test [5], 0.42 E-score; in test [6], 0.291 E-score. The binding signal in test [7] is 0.213 E-score; in test [8] it was 0.229 E-score; in test [9], 0.213 E-score; in [10], 0.232 E-score.

With TCACGGAA, the binding signal in test [1] was 0.363 E-score; in test [2] it was 0.465 E-score; in test [3] it was 0.432 E-score; in [4] it was 0.332 E-score; in test [5], 0.381 E-score; in test [6], 0.383 E-score. The binding signal in test [8] came out at 0.219 E-score; in [9], 0.381 E-score; in test [10], 0.436 E-score.

Consider ACGGCACC, for which the binding signal in test [1] was 0.406 E-score; in test [2], 0.425 E-score; in [3] it was 0.358 E-score; in test [4] it was 0.375 E-score; in [5], 0.452 E-score; in test [6], 0.381 E-score. Moreover, the binding signal in test [7] amounted to 0.0937 E-score; in test [8] it was 0.237 E-score; in test [9], 0.318 E-score; in [10], 0.333 E-score.

As for GGACGCAA, the binding signal in [1] was determined as 0.411 E-score; in [2], 0.155 E-score; in [3] it was 0.0669 E-score; in test [4] it was 0.0919 E-score; in [5] it was 0.437 E-score; in [6] it was 0.303 E-score. The binding signal was 0.107 E-score in test [7], 0.25 E-score in [8], 0.0908 E-score in test [9] and 0.0578 E-score in test [10].

As to GATGCGTA, the binding signal worked out at 0.368 E-score in [1]; 0.216 E-score in test [2]; 0.227 E-score in test [3]; 0.239 E-score in [4]; 0.416 E-score in test [5]; 0.182 E-score in [6]. For the same sequence, the binding signal amounted to 0.185 E-score in test [7], 0.415 E-score in [8], 0.267 E-score in test [9] and 0.186 E-score in test [10].

As for ATTGCTTA, the binding signal in test [1] turned out to be 0.273 E-score; in test [11], 0.423 E-score; in test [5] it was 0.319 E-score; in [7] it was 0.288 E-score; in test [12], 0.0937 E-score; in test [8], 0.457 E-score. In addition, the binding signal was found to be 0.16 E-score in test [9] and 0.172 E-score in test [10].

In the case of AAAGCAAC, the binding signal in [1] is 0.268 E-score; in [11], 0.0839 E-score; in test [3], 0.0548 E-score; in test [5], 0.373 E-score; in test [7], 0.277 E-score; in test [12], 0.0929 E-score. Moreover, the binding signal in [8] is 0.401 E-score; in test [9] it was 0.0501 E-score; in test [10], 0.145 E-score.

In the case of GTTACGCA, the binding signal was 0.338 E-score in test [1]; 0.301 E-score in [2]; 0.189 E-score in test [3]; 0.2 E-score in [4]; 0.363 E-score in test [5]; 0.263 E-score in [6]. The binding signal in test [7] worked out at 0.219 E-score; in [8], 0.422 E-score; in [9], 0.317 E-score; in [10], 0.215 E-score.

Regarding GACGTGTA, the binding signal in test [1] was 0.409 E-score; in test [2] it was 0.354 E-score; in [3] it was 0.341 E-score; in test [4] it was 0.291 E-score; in test [5], 0.437 E-score; in test [6] it was 0.327 E-score. Also, the binding signal in [7] was 0.193 E-score; in test [8] it was 0.229 E-score; in test [9] it was 0.354 E-score; in test [10], 0.338 E-score.

On to GCGTACGC, for which the binding signal was 0.402 E-score in [1]; 0.287 E-score in test [2]; 0.265 E-score in [3]; 0.16 E-score in test [4]; 0.418 E-score in [5]; 0.226 E-score in test [6]. The binding signal turned out to be 0.251 E-score in test [7], 0.288 E-score in [8], 0.0861 E-score in [9] and 0.346 E-score in test [10].

In the case of ATAACGTG, the binding signal was determined as 0.446 E-score in [1]; 0.0978 E-score in test [2]; 0.143 E-score in test [3]; 0.142 E-score in test [4]; 0.447 E-score in test [5]; 0.165 E-score in test [6]. Also, the binding signal in test [7] turned out to be 0.221 E-score; in test [8] it was 0.299 E-score; in test [9], 0.191 E-score; in [10] it was 0.109 E-score.

As to ACACGTAT, the binding signal in test [1] was 0.289 E-score; in test [2], 0.406 E-score; in test [3], 0.342 E-score; in [4] it was 0.312 E-score; in test [5] it was 0.369 E-score; in test [6] it was 0.387 E-score. Also, the binding signal in [7] was found to be 0.19 E-score; in test [8], 0.139 E-score; in test [9], 0.38 E-score; in test [10] it was 0.381 E-score.

As for TACCTTAA, the binding signal came out at 0.193 E-score in test [1]; 0.42 E-score in [11]; 0.0879 E-score in test [3]; 0.131 E-score in [4]; 0.26 E-score in [5]; 0.149 E-score in [7]. In addition, the binding signal amounted to 0.298 E-score in test [12], 0.291 E-score in test [8], 0.16 E-score in test [9] and 0.0949 E-score in [10].

On to GAAGCAAC, for which the binding signal in [1] is 0.372 E-score; in [11] it was 0.399 E-score; in test [3], 0.142 E-score; in test [4] it was 0.103 E-score; in test [5], 0.417 E-score; in test [7], 0.282 E-score. In addition, the binding signal in test [12] amounted to 0.416 E-score; in [8], 0.443 E-score; in test [9], 0.0788 E-score; in [10] it was 0.228 E-score.

As for CGACACGC, the binding signal in [1] came out at 0.316 E-score; in test [2], 0.246 E-score; in [3], 0.131 E-score; in [4] it was 0.188 E-score; in test [5] it was 0.403 E-score; in [6], 0.194 E-score. For the same sequence, the binding signal in test [8] amounted to 0.134 E-score; in test [9] it was 0.138 E-score; in test [10] it was 0.198 E-score.

Regarding GCACGTTA, the binding signal came out at 0.433 E-score in test [1]; 0.153 E-score in test [2]; 0.205 E-score in [3]; 0.226 E-score in test [4]; 0.464 E-score in [5]; 0.222 E-score in test [6]. Further, the binding signal in test [7] worked out at 0.234 E-score; in [8], 0.369 E-score; in [9], 0.217 E-score; in [10] it was 0.246 E-score.
